Source: PubChem BioAssay
Rows were chosen to be rich in hits. Some 22% of all compounds tested hit in one or more screens of this group.
Shiga inhibitor: A qHTS for Small Molecule Inhibitors of Shiga Toxin; Vero cells, Shiga toxin protein synthesis inhibition reporter; inhibition, % at 38.7 µM; 290,000 compounds, 9.2% hits; in the data active = inhibition mostly above about 28%, no sharp cut-off; inactive = mostly below about 43%; note: 0% is about no effect
Pf growth 96h: Primary qHTS for delayed death inhibitors of the malarial parasite plastid, 96 hour incubation. Potency, µM (doses to about 28.7 µM), without a hit: top-dose activity change, negative = inhibition, most hits filed as inhibitors. 320,000 compounds, 6.9% hits. P. falciparum luciferase reporter growth, 96 h. AID 504834, 2011; note: potency is the fitted concentration of half-maximal effect; % is set by controls: 0 for no effect and ±100 for the full control effect
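Two parasite generations (96 h, 37 C, 5% CO2) of compound exposure in infected erythrocytes (0.05% parasitemia, 2% hematocrit). Luciferase-reporter P. falciparum; decreased luminescence indicates inhibited growth, aimed at apicoplast-acting delayed death.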
CHX counter: Cycloheximide Counterscreen for Small Molecule Inhibitors of Shiga Toxin. cell reporter, cycloheximide protein synthesis inhibition counterscreen. max response, %. 300,000 compounds, 12% hits. AID 2314, 2010; in the data active = max response mostly above about 13%, no sharp cut-off; inactive = mostly below about 14%; note: read at 38.3 µM for the half of the compounds with a filed dose; 0% is about no effect
Pf growth 48h: Primary qHTS for delayed death inhibitors of the malarial parasite plastid, 48 hour incubation; P. falciparum luciferase growth in erythrocytes, 48 h; Potency, µM (series often up to 28.7 µM), inactives show at the top dose activity change, negative = inhibition, most hits filed as inhibitors; 310,000 compounds, 5.9% hits; note: potency is the fitted concentration of half-maximal effect; % is set by controls: 0 for no effect and ±100 for the full control effect
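Luciferase-expressing P. falciparum in infected erythrocytes (2% hematocrit, 0.1% parasitemia final) in RPMI 1640/0.5% Albumax were exposed to compound for 48 hours at 37 C, 5% CO2; growth read as luminescence.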
LmPK inhibitor: qHTS Assay for Inhibitors of Leishmania Mexicana Pyruvate Kinase (LmPK); Q27686; purified LmPK, Kinase-Glo ATP luminescence, 1 h; Potency, µM (top dose mostly 57.5 µM), without a hit: top-dose activity change, negative = inhibition, usual class: inhibitors; 290,000 compounds, 0.37% hits; AID 1721, 2009; note: potency is the fitted concentration of half-maximal effect; % is set by controls: 0 for no effect and ±100 for the full control effect
Target sequence (Q27686 whole entry, looked up): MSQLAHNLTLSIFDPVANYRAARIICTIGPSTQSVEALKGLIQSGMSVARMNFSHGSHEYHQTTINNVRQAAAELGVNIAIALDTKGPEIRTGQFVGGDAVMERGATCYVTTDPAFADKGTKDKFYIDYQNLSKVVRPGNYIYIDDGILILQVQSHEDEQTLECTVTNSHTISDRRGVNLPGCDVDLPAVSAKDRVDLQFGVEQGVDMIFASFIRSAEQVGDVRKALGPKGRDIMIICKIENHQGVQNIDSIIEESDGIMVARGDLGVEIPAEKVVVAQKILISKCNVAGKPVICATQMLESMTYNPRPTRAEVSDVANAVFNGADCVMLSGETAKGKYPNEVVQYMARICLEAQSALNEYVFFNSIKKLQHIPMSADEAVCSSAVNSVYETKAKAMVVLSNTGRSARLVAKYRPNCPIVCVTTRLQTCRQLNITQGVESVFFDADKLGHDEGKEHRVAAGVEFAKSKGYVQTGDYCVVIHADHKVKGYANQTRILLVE
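0.1 nM LmPK, 0.5 mM PEP, 0.1 mM ADP; 50 mM imidazole pH 7.2, 7 mM MgCl2, 50 mM KCl; 1 h RT. Kinase-Glo luminescence readout, normalized to no-enzyme (full inhibition) and uninhibited wells.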
Active calls of the source: *; i = inactive; ? = inconclusive; · = no result given; + = active, no number; [ ] = another dose, or the depositor's remark. Unless noted, calls come from the whole dose curve; as a rule, active = well fitted inhibition curve with a large enough effect; inconclusive = small, poorly fitted or top-dose-only effect, or another doubt; inactive = no such curve, though single readings can be large or run the other way.

SMILES	Shiga inhibitor	Pf growth 96h	CHX counter	Pf growth 48h	LmPK inhibitor
Cc1cccc(OCC(=O)Nc2ccc3c(c2)nc(CN2CCCCC2)n3C)c1	53.2	-7.5%	29.1*	-14.4%	-1.5%
CCOc1cc(CN2CCC(n3nccc3NC(=O)C3CC3)CC2)ccc1O	-3.0	2.8%	1.7	14.5%	-5.0%
COc1ccc(OC)c(NC(=S)N2CCN(C(=O)C3CCCO3)CC2)c1 (configuration not stated)	-2.8	-9.6%	0.9	6.1%	-9.4%
N#CC(C#N)=c1ccc2c(c1)NC1(CCCCC1)N=2	64.7*	?	36.8*	?	14.1µM*
COc1ccc2cc(/C(C)=N/NC(=S)Nc3cc(S(=O)(=O)N4CCOCC4)ccc3N3CCOCC3)ccc2c1	43.8	?	20.5*	1.47µM*	-1.0%
CCCn1c(C)nc2cc(Cl)c(N3CCN(c4nc(-c5ccc(C)cc5)cs4)CC3)cc21	2.7	5.22µM*	-2.1	8.28µM*	6.3%
CC(OC(=O)/C=C/c1ccco1)C(=O)NC1CCCCC1C (configuration not stated)	·	-14.1%	·	-9.1%	·
CC(=O)c1ccc(-c2ccc(C(=O)NC3CCCCCC3)o2)cc1	41.3*	?	27.5*	?	2.0%
O=C(Nc1cccnc1)Nc1cccc([N+](=O)[O-])c1	22.1	0.0%	-1.3	0.0%	-1.2%
CCOc1ccc(NC(=O)CN(C)CC(=O)NC2CCCc3ccccc32)cc1OCC (configuration not stated)	-2.9	-24.0%	6.6	?	1.9%
O=C1CCCc2oc3c(cc(NS(=O)(=O)c4ccc5c6c(cccc46)C(=O)N5)c4ccccc43)c21	13.3	11.7µM*	11.9	?	5.0%
COc1ccc(NC(=O)C(CCS(C)(=O)=O)NC(C)=O)cc1 (configuration not stated)	-4.0	13.7%	-2.4	12.3%	-2.1%
NC(=O)C1CC(=O)N(c2ccc(OCc3ccc(Cl)cc3Cl)cc2)C1 (configuration not stated)	58.4	-15.2%	25.6*	19.2%	8.4%
NS(=O)(=O)c1ccc(N2N=C(c3ccccc3)CC2c2ccccc2)cc1 (configuration not stated)	-11.3	9.28µM*	-6.6	-24.0%	6.0%
O=S(=O)(c1ccc(SCCOc2ccc(Cl)cc2)nc1)N1CCCC1	·	?	·	13.1µM*	·
CC(NC(=O)COc1ccc(Br)cc1)C1CCCO1 (configuration not stated)	20.9	2.6%	0.6	-8.8%	-1.7%
COc1cc(/C=N/NC(=O)c2ccc3c(c2)OCCO3)cc(Cl)c1O	17.2	?	23.0*	26.9%	-1.7%
CCC(c1nnnn1Cc1ccc2c(c1)OCO2)N1CCN(c2ccccc2)CC1 (configuration not stated)	-9.4	20.7%	1.7	11.7µM*	2.4%
COc1ccc2c(CC(=O)N3CCc4ccccc43)coc2c1	65.6*	·	42.1*	154.0%	?
CC1NC2(C(=O)N(Cc3ccccc3)c3ccccc32)C2C(=O)N(c3ccccc3)C(=O)C12 (configuration not stated)	7.6	11.7µM*	12.0	?	2.9%
c1ccc(CCc2nc(-c3ccccn3)no2)cc1	125.0*	·	30.8*	96.9%	-20.9%
CSc1ccccc1OCc1cc(C(=O)NC2CCOC(C)(C)C2)no1 (configuration not stated)	96.6*	?	22.1*	-30.4%	3.1%
CCOc1ccc(C2C(C(=O)c3ccco3)=C(O)C(=O)N2CCCn2ccnc2)cc1 (configuration not stated)	+	·	33.3*	48.2%	-2.5%
Cc1ccc(-c2nc3cc(Br)cnc3nc2-c2ccc(C)cc2)cc1	3.7	14.7µM*	-0.9	?	0.6%
CCOC(=O)Cn1c(=O)cc(C)c2cccc(C)c21	6.4	29.6%	4.6	-9.7%	3.6%
SMILES	Shiga inhibitor	Pf growth 96h	CHX counter	Pf growth 48h	LmPK inhibitor
CCOc1ccc(CCNC(=O)C2CCCN(C(=O)N(C)C)C2)cc1OCC (configuration not stated)	-1.2	-5.1%	0.8	-6.1%	1.8%
O=C(NC(=S)Nc1ncccn1)c1ccc(Cl)cc1Cl	127.2*	?	30.2*	92.2%	-1.2%
O=C(CNc1cc(S(=O)(=O)N2CCCC2)ccc1OCC(F)(F)F)Nc1ccc(SC(F)F)cc1	53.4	?	21.1*	?	2.1%
CCSc1nnc(NC(=O)c2cccnc2)s1	35.0	-11.5%	16.9*	33.6%	-12.3%
Clc1ccccc1-c1nn2c(-c3ccncc3)nnc2s1	-6.8	?	6.3	10.4µM*	3.1%
CN(C)CCCNc1oc(/C=C/c2ccccc2)nc1C#N	65.2*	0.4%	42.0*	31.7%	-2.1%
O=C(Cc1cccs1)NCc1cccs1	38.9	·	13.1	15.6%	0.0%
Cc1cc(Cl)ccc1C(=O)C1CCCN(C(=O)c2cccc(N3CCCC3=O)c2)C1 (configuration not stated)	-2.8	18.4%	-2.7	?	4.4%
COc1ccc(C(CNC(=O)C(=O)Nc2ccc3c(c2)OCCO3)N2CCN(C)CC2)cc1 (configuration not stated)	·	55.8%	·	?	·
COc1cccc(C2Nc3c(F)cc(Br)cc3C3C=CCC32)c1OC (configuration not stated)	-18.5	11.7µM*	-6.0	9.28µM*	0.7%
CCc1ccc(/C=C2\Oc3c(ccc(O)c3CN3CCN(C)CC3)C2=O)cc1	-8.1	?	-0.7	?	-8.4%
CCOC(=O)c1sc(SCC(=O)Nc2ccc(N(C)C)cc2)nc1N	-13.7	?	2.5	-4.2%	0.4%
Cc1ccc(S(=O)(=O)NN=C2CCC(C(C)(C)C)CC2)cc1[N+](=O)[O-] (configuration not stated)	-12.4	32.7%	-2.6	0.6%	-2.2%
COc1ccc(Cc2nnc(Nc3ccccc3OC)[nH]c2=O)cc1	-9.9	-4.7%	-1.9	?	2.1%
O=C1CC(c2ccccc2)CC(=O)N1c1ccc(C(F)(F)F)cc1	·	26.5%	·	-4.3%	·
Cc1ccc(NC(=O)C[n+]2cc(-c3ccc(C)cc3)n3c2CCC3)cc1	-4.1	1.85µM*	-1.9	6.57µM*	4.2%
COc1ccc(OC)c(S(=O)(=O)N2CCCC(C(=O)NCCN3CCOCC3)C2)c1 (configuration not stated)	-8.1	?	-3.1	-1.6%	-2.9%
Cn1c(Cc2cccs2)nnc1SCC(=O)Nc1ccc(C(N)=O)cc1	·	?	·	1.1%	·
C=CCN(c1cccc(C(F)(F)F)c1)S(=O)(=O)c1cccc(C(=O)OCC(=O)NC(N)=O)c1	12.5	?	6.1	-26.5%	2.7%
CC(=O)c1ccc(OCc2cc(C(=O)N3CC4C[C@@H]5CC3C[C@H](C4)C5)no2)cc1	84.2*	0.0%	46.5*	7.6%	1.9%
Cc1cc(C)nc(N/C(=N\S(=O)(=O)Cc2ccccc2)Nc2ccccc2Br)n1	-15.1	-1.0%	-4.5	?	-1.1%
COc1cccc(C2(O)C(=O)Nc3ccccc32)c1 (configuration not stated)	-1.6	25.8%	17.8	-18.2%	-0.3%
O=C(Oc1ccc(C(=S)N2CCOCC2)cc1)c1ccc([N+](=O)[O-])cc1	·	1.47µM*	-3.5	13.2%	2.7%
Cc1ccc(O)c(C(=O)c2cnn(C(=O)Cc3csc(C)n3)c2)c1	84.4	·	-0.8	·	-1.1%
Clc1ccc(Sc2cc(Cl)c(-c3ccccc3)nn2)cc1	39.3	-5.7%	8.5	?	-0.2%
